hgDAF12 agonist: hgDAF-12 agonism, primary luciferase screen | AID 687014 | activation, % at 6.8 µM | 370,000 compounds, 1.8% hits | HEK293 GAL4-hgDAF12 UAS-luciferase reporter, agonist luminescence; normalized to butyrate control;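 active = activation above a cutoff set at the mean of all screened compounds plus 3 SD, cut at about 10% in these data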;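 also: 0% = DMSO wells and 100% = sodium butyrate wells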
ssDAF-12 act: S. stercoralis DAF-12 activation, primary screen; HEK293 ssDAF-12/GRIP1 lit1-tk-luc reporter, luminescence; % of 3 µM dafachronic acid response; activation, % at 6.8 µM; 370,000 compounds, 1% hits;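 active = activation above the mean over all tested compounds plus 3 SD, cut at about 0.9% in these data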;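 also: 0% = DMSO-only wells and 100% = 3 µM delta7-dafachronic acid wells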
hcDAF12 agonist: activators of H. contortus DAF-12 nuclear receptor; HEK293 hcDAF-12 lit1-tk-luc reporter, luminescence; 0% DMSO, 100% Δ7-dafachronic acid; activation, % at 6.8 µM; 370,000 compounds, 1.4% hits; AID 652067;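 active = activation above the mean of all tested compounds plus 3 SD, cut at about 5.5% in these data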;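 also: 100% = response to 3 µM Δ7-dafachronic acid high control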
DAX1 inh-1: inhibitors of DAX1 repression of SF-1 activated StAR promoter | HEK293T StAR-luciferase reporter, SF-1/DAX-1 repression relief | inhibition, % at 6.8 µM | 370,000 compounds, 1.1% hits;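 active = inhibition above the mean over all tested compounds plus 3 SD, cut at about 3.6% in these data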;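 also: 0% = DAX-1 cells with DMSO and 100% = cells lacking DAX-1 with DMSO; higher inhibition means more luminescence from relief of DAX-1 repression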
DAX1 inh-2: inhibits human nuclear receptor DAX1; P51843; HEK293 Gal4-DAX1 luciferase reporter, luminescence; inhibition, % at 6.75 µM; 340,000 compounds, 0.99% hits; AID 504766;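 active = inhibition above the mean over all tested compounds plus 3 SD, cut at about 4.2% in these data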;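 also: 0% = DAX1-transfected cells with DMSO and 100% = empty-vector control cells with DMSO; inhibition shows as a rise in luminescence from relieved DAX1 repression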
Target sequence (P51843 207-470 limits assumed): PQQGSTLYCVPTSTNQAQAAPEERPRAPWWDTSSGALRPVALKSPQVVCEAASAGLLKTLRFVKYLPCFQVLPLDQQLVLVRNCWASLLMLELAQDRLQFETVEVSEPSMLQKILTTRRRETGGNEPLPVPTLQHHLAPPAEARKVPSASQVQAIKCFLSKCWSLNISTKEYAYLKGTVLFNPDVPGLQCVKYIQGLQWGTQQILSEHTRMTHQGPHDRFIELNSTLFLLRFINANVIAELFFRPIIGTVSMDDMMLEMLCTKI
* hit, by the source's call. Only some compounds are listed: those with a hit (about 4.1% of all), similar ones and a draw of the others.

Results for CCc1ccc2nc3sc(C(=O)O)cc3cc2c1 ?
hgDAF12 agonist: 6.8; ssDAF-12 act: -0.9; hcDAF12 agonist: 6.1*; DAX1 inh-1: 2.5; DAX1 inh-2: 0.2

How did Cc1ccc(Cn2c(/C=C/c3ccco3)nc3ccccc32)cc1 do in these assays?
hgDAF12 agonist: 4.6; ssDAF-12 act: -0.5; hcDAF12 agonist: 6.3*; DAX1 inh-1: -0.1; DAX1 inh-2: 0.4

Results for COc1ccc(CCNC(=O)CC(Cc2ccccc2)C(=O)O)cc1OC (stereo unspecified) ?
hgDAF12 agonist: -3.5; ssDAF-12 act: -0.6; hcDAF12 agonist: -1.8; DAX1 inh-1: 2.1; DAX1 inh-2: 1.0

What do the screens show for `O=C(CSc1ccc(F)cc1)NC1CCCCC1`?
hgDAF12 agonist: 6.7; ssDAF-12 act: -0.6; hcDAF12 agonist: 2.4; DAX1 inh-1: 1.1; DAX1 inh-2: 0.2

How did CCOC(=O)CN/C=C(\C#N)c1ccccc1 do in these assays?
hgDAF12 agonist: -3.5; ssDAF-12 act: -1.3; hcDAF12 agonist: -0.8; DAX1 inh-1: -0.2; DAX1 inh-2: 5.4*

How did Cc1ccccc1CN1CCCCC(NC(=O)c2c(F)cccc2F)C1=O (stereo unspecified) do in these assays?
hgDAF12 agonist: -2.2; ssDAF-12 act: -1.2; hcDAF12 agonist: -4.3; DAX1 inh-1: -1.6

What do the screens show for `Cc1nc2ccc(NC(=O)Cc3ccsc3)cc2s1`?
hgDAF12 agonist: 5.9; ssDAF-12 act: 1.3*; hcDAF12 agonist: 5.8*; DAX1 inh-1: 1.7; DAX1 inh-2: 0.9

Results for CC(OC(=O)c1ncc(Cl)c(Cl)c1Cl)C(=O)NC1(C#N)CCCCC1 (stereo unspecified) ?
hgDAF12 agonist: 2.3; ssDAF-12 act: -0.4; hcDAF12 agonist: 0.8; DAX1 inh-1: 0.2; DAX1 inh-2: 0.3

Results for CCOC(=O)C1CCN(C(=O)c2ccc(OC3CCN(C(=O)COC)CC3)cc2)CC1 ?
hgDAF12 agonist: -0.4; ssDAF-12 act: -0.8; hcDAF12 agonist: -1.3; DAX1 inh-1: 0.2; DAX1 inh-2: 1.2

Results for O=C(c1csc2c1CCCC2)N1CCN(c2ccccc2)CC1 ?
hgDAF12 agonist: 6.2; ssDAF-12 act: 1.1*; hcDAF12 agonist: 3.4; DAX1 inh-1: 0.9; DAX1 inh-2: -1.0

What do the screens show for `O=C(/C=C/c1ccccc1)Nc1ccc(N2CCCCC2)cc1`?
hgDAF12 agonist: 12.6*; ssDAF-12 act: -0.1; hcDAF12 agonist: 0.7; DAX1 inh-1: 1.7; DAX1 inh-2: 0.3

Results for C=CCC1(CC=C)CCCN1C(=O)C1CCC(=O)N(CCc2ccccc2)C1 (stereo unspecified) ?
hgDAF12 agonist: 9.8; ssDAF-12 act: -0.2; hcDAF12 agonist: 2.2; DAX1 inh-1: 1.1; DAX1 inh-2: 1.6

How did CN(CC(=O)Nc1cccc(F)c1)C(=O)c1cn2ccccc2n1 do in these assays?
hgDAF12 agonist: -0.5; ssDAF-12 act: -0.4; hcDAF12 agonist: -1.5; DAX1 inh-1: 0.1; DAX1 inh-2: 0.8

Results for CCc1cc2c(=O)c(-c3cscn3)coc2cc1O ?
hgDAF12 agonist: 10.9*; ssDAF-12 act: 1.0*; hcDAF12 agonist: 5.7*; DAX1 inh-1: 1.3; DAX1 inh-2: 0.0

What do the screens show for `COc1ccc(S(=O)(=O)N2CCN(CC(=O)c3c(N)n(C)c(=O)n(C)c3=O)CC2)cc1OC`?
hgDAF12 agonist: 2.6; ssDAF-12 act: -1.1; hcDAF12 agonist: -1.3; DAX1 inh-1: -1.4; DAX1 inh-2: 5.2*

How did COc1cccc(/C=N/NC(=O)CCn2c3ccccc3c3ccccc32)c1 do in these assays?
hgDAF12 agonist: 4.6; ssDAF-12 act: 1.4*; hcDAF12 agonist: 0.6; DAX1 inh-1: 0.1; DAX1 inh-2: 2.5

Results for Cc1ccc(S(=O)(=O)N(C)Cc2ccc(C(=O)N/N=C/c3ccc(OC(F)F)cc3)cc2)cc1 ?
hgDAF12 agonist: -0.8; ssDAF-12 act: -0.7; hcDAF12 agonist: -0.9; DAX1 inh-1: 0.0; DAX1 inh-2: 6.2*

How did O=C(NN=C1CCCCC1)c1ccccc1-n1cccc1 do in these assays?
hgDAF12 agonist: 2.4; ssDAF-12 act: -0.7; hcDAF12 agonist: 0.0; DAX1 inh-1: -0.3; DAX1 inh-2: 0.5

How did CCc1ccc([C@@H]2C[C@H]3[C@@H](CN2S(=O)(=O)c2ccc(C)cc2)C(=O)C[C@@H](c2ccccc2F)N3S(=O)(=O)c2ccc(C)cc2)cc1 do in these assays?
hgDAF12 agonist: 0.2; ssDAF-12 act: -0.8; hcDAF12 agonist: -1.1; DAX1 inh-1: -1.5; DAX1 inh-2: 0.0

How did CCc1ccc(Oc2cc(C)nc(N)n2)cc1 do in these assays?
hgDAF12 agonist: 10.7*; ssDAF-12 act: -0.4; hcDAF12 agonist: 2.1; DAX1 inh-1: 2.2; DAX1 inh-2: 1.1

How did C[C@H]1CCCN1c1cccc2c1S(=O)(=O)N1CC[C@@H](C1)O2 do in these assays?
hgDAF12 agonist: 0.8; ssDAF-12 act: -0.3; hcDAF12 agonist: -2.2; DAX1 inh-1: 0.1

How did COc1ccc(C2CC(=O)c3c(O)cc(O)cc3O2)cc1O (stereo unspecified) do in these assays?
hgDAF12 agonist: 8.8; ssDAF-12 act: -0.9; hcDAF12 agonist: 0.3; DAX1 inh-1: 3.5; DAX1 inh-2: 4.8*

Results for CCOC(=O)N/N=C/c1ccc(F)cc1F ?
hgDAF12 agonist: 4.4; ssDAF-12 act: 1.0*; hcDAF12 agonist: 0.8; DAX1 inh-1: 0.0; DAX1 inh-2: 0.3

How did O=C(Nc1ccccc1C(=O)O)c1cc(S(=O)(=O)Nc2cccc(F)c2)ccc1Cl do in these assays?
hgDAF12 agonist: -3.4; ssDAF-12 act: -1.3; hcDAF12 agonist: -1.9; DAX1 inh-1: 0.2; DAX1 inh-2: -1.1

Results for Cc1nc2ccc(S(=O)(=O)NCC(=O)N(C)Cc3ccccc3F)cc2s1 ?
hgDAF12 agonist: -2.5; ssDAF-12 act: -0.9; hcDAF12 agonist: -2.7; DAX1 inh-1: -1.1

What do the screens show for `Brc1cccc(Cn2ccc3ccc(-c4ccc5ccn(Cc6cccc(Br)c6)c5c4)cc32)c1`?
hgDAF12 agonist: 2.6; ssDAF-12 act: -1.2; hcDAF12 agonist: 0.6; DAX1 inh-1: 0.5

What do the screens show for `O=c1[nH]c(S)c(/C=C2\C=Nc3ccccc32)s1`?
hgDAF12 agonist: 1.8; ssDAF-12 act: 1.2*; hcDAF12 agonist: 4.3; DAX1 inh-1: -0.1

What do the screens show for `CCOc1ccccc1C(=O)NCCNC(=O)c1ccccc1OCC`?
hgDAF12 agonist: -1.2; ssDAF-12 act: -1.8; hcDAF12 agonist: -0.6; DAX1 inh-1: -0.1; DAX1 inh-2: 1.6

What do the screens show for `CC1(C)C(=O)Nc2ccccc2N1C(=O)COC(=O)Cc1ccc(Cl)c(Cl)c1`?
hgDAF12 agonist: -1.2; ssDAF-12 act: -0.6; hcDAF12 agonist: -2.1; DAX1 inh-1: 1.0; DAX1 inh-2: 2.4

Results for COCc1cc(N2CCN(C(=O)OC(C)(C)C)C[C@@H]2C)ccc1N1CCN(Cc2ccccc2)[C@@H](C)C1 ?
hgDAF12 agonist: 0.1; ssDAF-12 act: -1.4; hcDAF12 agonist: -2.0; DAX1 inh-1: -0.4

How did COc1cc(C(=O)O/N=C(\N)c2cccc([N+](=O)[O-])c2)cc(OC)c1OC do in these assays?
hgDAF12 agonist: -0.4; ssDAF-12 act: -1.0; hcDAF12 agonist: -0.3; DAX1 inh-1: 0.0; DAX1 inh-2: 5.1*

Screening data as filed in PubChem.
